Test results reported in PubChem BioAssay (EPA / NIEHS).
Inconclusive results are not listed. Active and inactive are the calls of the source. Rule for the calls, unless noted: active = hit-call score of the fitted dose curve at least 0.9, where 1 is the maximum; inactive = score below 0.9.

What was measured:
[1] = ACEA_ER_80hr: ACEA Biosciences xCELLigence Real-Time Cell Analysis on Estrogen Receptor Agonism for Proliferation (AID 2282667; active = hit-call score of the fitted dose curve at least 0.9, where 1 is the maximum); details: T47D proliferation, impedance (xCELLigence), 80 h
How it was run: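 Estrogen-driven proliferation is captured as electrode impedance in T47D cells 80 h after compound addition. Test articles ran at 8 concentrations, 1:4 dilutions from 100 uM final, in two replicate plates.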

[2] = APR_HepG2_CellCycleArrest_24hr: Apredica 24-hour HepG2 Assay for Cell Cycle Arrest (AID 2282905); details: imaging, actives raise or lower the signal;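 note: cell cycle arrest scored as ratio of 2N to 4N nuclear DNA content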
How it was run: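 HepG2 cells were exposed to compounds at 0.39–200 uM (ten concentrations, duplicate) in 0.5% v/v DMSO for 24 hr. After formaldehyde fixation and Triton permeabilization, Hoechst 33342-stained nuclei were imaged at 20x; DNA content was quantified, with bidirectional fitting against DMSO.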

[3] = APR_HepG2_NuclearSize_24hr: Apredica 24-hour HepG2 Assay for Nuclear Size (AID 2282907); details: high-content imaging, actives raise or lower the signal
How it was run: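 HepG2 human liver cells were exposed for 24 hr to compounds at 0.39–200 uM (ten concentrations, duplicate) in 0.5% v/v DMSO. They were then formaldehyde-fixed, Triton-permeabilized and Hoechst 33342-stained, and nuclear diameter was imaged at 20x. Bidirectional fits were made against DMSO.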

[4] = APR_HepG2_CellLoss_24hr: Apredica 24-hour HepG2 Assay for Cell Loss (AID 2282908); details: high-content imaging;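 for AC50: fit in both directions so a hit may be cell loss or gain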
How it was run: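 Compounds were tested at 0.39–200 uM in duplicate with 0.5% v/v DMSO final. Cells were then fixed in 3.7% formaldehyde, Hoechst 33342 nuclei were imaged at 20x by HCS, and cell number was fitted bidirectionally against DMSO.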

[5] = APR_HepG2_MicrotubuleCSK_24hr: Apredica 24-hour HepG2 Assay for Microtubule CSK Stabilty (AID 2282909); details: HepG2 microtubule cytoskeleton imaging, actives raise or lower the signal
How it was run: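 HepG2 cells exposed 24 h to compounds at 0.39–200 uM (duplicate, 0.5% v/v DMSO final), then fixed, permeabilized and immunostained for alpha-tubulin with Hoechst 33342. Cytoskeleton imaged at 20x; bidirectional fit versus DMSO baseline.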

[6] = APR_HepG2_MitoticArrest_24hr: Apredica 24-hour HepG2 Assay for Mitotic Arrest (AID 2282910); details: high-content imaging, actives raise or lower the signal
How it was run: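 Compounds are dosed onto HepG2 cells across ten concentrations up to 200 uM for 24 hr. Cells are then fixed in 3.7% formaldehyde, permeabilised, and labelled for phospho-histone H3 and nuclei; images are scored by cell cycle analysis and fitted bidirectionally relative to DMSO.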

[7] = APR_HepG2_MitoMembPot_24hr: Apredica 24-hour HepG2 Assay for Mitochondrial Membrane Potential (AID 2282911); details: imaging, actives raise or lower the signal
How it was run: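 Mitochondrial dye uptake (MitoTracker Red CMXRos, 250 nM, 30 min pre-fixation) in HepG2 after 24 hr compound exposure, 0.39–200 uM; ArrayScan images at 20x, activity fitted in both directions relative to DMSO.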

[8] = APR_HepG2_MitoMass_24hr: Apredica 24-hour HepG2 Assay for Mitochondrial Mass (AID 2282912); details: high-content imaging, actives raise or lower the signal
How it was run: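 Human HepG2 liver cells were exposed for 24 hr to compounds at 0.39–200 uM (duplicates, 0.5% v/v DMSO final). They were stained live with 250 nM MitoTracker Red CMXRos for 30 min, fixed in 3.7% formaldehyde, and imaged by HCS fluorescence; signals were fitted bidirectionally against DMSO.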

[9] = APR_HepG2_p53Act_24hr: Apredica 24-hour HepG2 Assay for p53 Activation (AID 2282913); details: high-content imaging, actives raise or lower the signal;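 note: p53 protein immunofluorescence averaged per cell in HepG2 with Hoechst nuclei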
How it was run: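 Following 24 hr dosing of HepG2 at 0.39–200 uM, the cells undergo formaldehyde fixation, Triton permeabilization and multiplexed antibody labeling that includes p53 (Cy5). Signal from the imaging is referenced to DMSO solvent controls.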

[10] = APR_HepG2_CellLoss_72hr: Apredica 72-hour HepG2 Assay for Cell Loss (AID 2282915); details: high-content imaging
How it was run: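 Cell number comes from Hoechst 33342-labelled nuclei, imaged at 20x after 3.7% formaldehyde fixation. Dosing was 0.39–200 uM, ten concentrations in duplicate, 0.5% DMSO final, for 72 h. Bidirectional fit relative to DMSO baseline.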

[11] = APR_HepG2_P-H2AX_72hr: Apredica 72-hour HepG2 Assay for H2AX Phosphorylation (AID 2282916); details: imaging, actives raise or lower the signal;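 note: phospho-histone H2A.x immunostain intensity per cell marking DNA damage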
How it was run: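 HepG2 human liver cells were exposed for 72 hr to compounds at 0.39–200 uM (10 concentrations, duplicate per plate) in 0.5% v/v DMSO. Fixed, permeabilized cells were immunolabeled for phospho-histone H2A.x with Hoechst 33342 and imaged by HCS fluorescence; bidirectional fit versus DMSO.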

[12] = APR_HepG2_P-H2AX_24hr: Apredica 24-hour HepG2 Assay for H2AX Phosphorylation (AID 2282920); details: high-content imaging, actives raise or lower the signal
How it was run: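 Human HepG2 liver cells, treated 24 hr with test chemicals (0.39–200 uM, final DMSO 0.5% v/v), are fixed and co-stained for phospho-H2A.x and c-Jun with Hoechst. Imaged intensity is fitted in both directions against DMSO controls.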

[13] = APR_HepG2_StressKinase_72hr: Apredica 72-hour HepG2 Assay for Stress Kinase (AID 2282921); details: HepG2 stress kinase (phospho-c-Jun) imaging, actives raise or lower the signal
How it was run: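 Cells were exposed for 72 h to ten concentrations (0.39–200 uM, duplicate) at 0.5% v/v DMSO final, then fixed with 3.7% formaldehyde, permeabilized and immunostained for phospho-c-Jun (Cy3 secondary) with Hoechst nuclear counterstain.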

[14] = APR_HepG2_StressKinase_24hr: Apredica 24-hour HepG2 Assay for Stress Kinase (AID 2282922); details: HepG2 stress kinase (phospho-c-Jun) imaging, actives raise or lower the signal
How it was run: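 HepG2, 24 hr dosing, 0.39–200 uM in duplicate, 0.5% DMSO; formaldehyde fix (3.7%), 0.5% Triton X-100; anti-phospho-c-Jun + Cy3 secondary, Hoechst counterstain; ArrayScan imaging; bidirectional curve fit vs DMSO baseline.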

[15] = APR_HepG2_p53Act_72hr: Apredica 72-hour HepG2 Assay for p53 Activation (AID 2282923); details: high-content imaging, actives raise or lower the signal;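 note: average cellular p53 protein immunofluorescence intensity in HepG2 cells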
How it was run: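 Cells were dosed for 72 hr with compounds at 0.39–200 uM in duplicate (final DMSO 0.5% v/v), then fixed in 3.7% formaldehyde, permeabilized with Triton X-100 and immunostained for p53 (Cy5) with Hoechst 33342 nuclear counterstain.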

[16] = APR_HepG2_MitoMass_72hr: Apredica 72-hour HepG2 Assay for Mitochondrial Mass (AID 2282924); details: high-content imaging, actives raise or lower the signal;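 note: MitoTracker Red CMXRos stain intensity per cell imaged as mitochondrial mass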
How it was run: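 HepG2, 72 hr cmpd, 10 conc 0.39–200 uM in dup, DMSO 0.5% v/v. MitoTracker Red CMXRos 250 nM 30 min pre-fix; formaldehyde 3.7% fix 30 min RT. HCS imaging, gain/loss fit vs DMSO.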

[17] = APR_HepG2_NuclearSize_72hr: Apredica 72-hour HepG2 Assay for Nuclear Size (AID 2282925); details: high-content imaging, actives raise or lower the signal
How it was run: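 HepG2; cpd 0.39–200 uM, 10 conc, duplicate; 72 h; DMSO 0.5% v/v; fix 3.7% formaldehyde 30 min RT; Triton permeabilization; Hoechst 2 ug/mL; HCS imaging 20x; nuclear diameter; gain/loss fit vs DMSO.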

Measured: AC50

CCOS(=O)(=O)OCC
inactive: all assays above

O=c1[nH]c2ccccc2c(=O)o1
inactive: [1]

CCCCc1ccc(O)cc1
active: [1] 10.5 µM

O=P(Oc1ccccc1)(Oc1ccccc1)Oc1ccccc1
active: [2] 83.5 µM | [4] 63.2 µM | [5] 83 µM | [6] 67.5 µM | [9] 67.6 µM | [10] 63.2 µM | [11] 66.4 µM | [12] 70.9 µM | [15] 68.3 µM
inactive: [1] | [3] | [7] | [8] | [13] | [14] | [17]

CC(Cc1ccc(OCC(=O)O)cc1)NCC(O)c1csc(C(F)(F)F)n1 (stereo not drawn)
not listed: [16]
inactive: all other assays above

CCCCCCCc1ccc(O)cc1
active: [1] 0.402 µM
not listed: [9] | [15] | [16]
inactive: all other assays above

Cc1ccc([N+](=O)[O-])cc1C
not listed: [9] | [15] | [16]
inactive: all other assays above

O=C(O)C(Cl)Cl
not listed: [9] | [15] | [16]
inactive: all other assays above
